# Compounds without any hit were thinned out: in the full panel of roughly 79,000, 15% have a hit. Unmarked numbers belong to inactive results. The source made the active and inactive calls. Rule as the data show it: active = growth inhibition above about 70%; inactive = the rest.
# Legend:
# [1] = NCI Yeast Anticancer Drug Screen. Data for the rad52 strain (AID 147);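 also: 0% = growth of vehicle-treated control cultures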; settings: S. cerevisiae rad52 mutant growth inhibition, stronger effect = higher value
# Summary of the method: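 Measured: yeast growth inhibition. System: strain with a defined DNA damage repair alteration. Reference: vehicle-treated control cultures.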
# [2] = NCI Yeast Anticancer Drug Screen. Data for the wt1 strain (AID 149);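 also: 0% = growth of vehicle-treated wt1 cultures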; settings: S. cerevisiae wt1 strain (SPY 50644) growth inhibition, stronger effect = higher value
# Summary of the method: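 Vehicle-normalised growth inhibition; strain wt1; compound exposure.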
# [3] = NCI Yeast Anticancer Drug Screen. Data for the rad50EPP+ strain (AID 151);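 also: 0% = growth of vehicle-treated control cultures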; settings: S. cerevisiae rad50 mutant strain, stronger effect = higher value
# Summary of the method: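 One strain with a rad50 alteration (rad50EPP+) was compound-treated, its growth then compared to that of vehicle controls.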
# [4] = NCI Yeast Anticancer Drug Screen. Data for the mgt1 strain (AID 153); settings: S. cerevisiae mgt1 mutant growth inhibition, stronger effect = higher value
# Summary of the method: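 After exposure of the mgt1 yeast mutant to compound, growth was measured and reported as inhibition compared with vehicle controls.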
# [5] = NCI Yeast Anticancer Drug Screen. Data for the rad50 strain (AID 155);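 also: 0% = growth of vehicle-only cultures of the same strain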; settings: S. cerevisiae rad50 strain growth inhibition, stronger effect = higher value
# Summary of the method: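 A DNA repair-deficient yeast mutant serves as the test organism; compound-induced growth inhibition is calculated against vehicle-treated cells.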
# [6] = NCI Yeast Anticancer Drug Screen. Data for the mec2-1 strain (AID 157); settings: S. cerevisiae mec2-1 strain, stronger effect = higher value
# Summary of the method: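 Test agents were screened against the mec2-1 yeast strain, with defined DNA repair or cell cycle alteration. Growth was scored as inhibition against vehicle-only controls.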
# [7] = NCI Yeast Anticancer Drug Screen. Data for the rad14 strain (AID 159);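 also: 0% = growth of vehicle-treated control cultures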; settings: S. cerevisiae rad14 strain growth inhibition, stronger effect = higher value
# Summary of the method: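 Vehicle-treated cultures served as the baseline for growth inhibition of a DNA repair-mutant yeast strain exposed to each compound.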
# [8] = NCI Yeast Anticancer Drug Screen. Data for the sgs1 mgt1 strain (AID 161);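 also: 0% = growth of cultures given vehicle only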; settings: S. cerevisiae sgs1 mgt1 strain, stronger effect = higher value
# Summary of the method: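 Mutant yeast exposed to compound; growth scored against vehicle-only wells.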
# [9] = NCI Yeast Anticancer Drug Screen. Data for the CLN2oe strain (AID 163);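 also: 0% = growth of vehicle-only control cultures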; settings: S. cerevisiae CLN2oe strain, stronger effect = higher value
# Summary of the method: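 Here, growth inhibition in a cell-cycle-altered yeast strain after compound exposure was quantified against vehicle control growth.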
# [10] = NCI Yeast Anticancer Drug Screen. Data for the cln2 rad14 strain (AID 165);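 also: 0% = growth equal to vehicle treated cultures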; settings: S. cerevisiae cln2 rad14 strain, stronger effect = higher value
# Summary of the method: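 Growth of compound-exposed yeast (cln2 rad14 genotype) measured and expressed as inhibition relative to vehicle.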
# [11] = NCI Yeast Anticancer Drug Screen. Data for the bub3 strain (AID 167); settings: S. cerevisiae bub3 mutant strain, stronger effect = higher value
# Summary of the method: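 Inhibition values come from growth of compound-treated mutant yeast normalised to vehicle-treated controls.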
# [12] = NCI Yeast Anticancer Drug Screen. Data for the wt2 strain (AID 169);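 also: 0% = growth of vehicle-treated yeast cultures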; settings: S. cerevisiae wt2 strain growth inhibition, stronger effect = higher value
# Summary of the method: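 Genetically defined yeast strains from a DNA-repair/cell-cycle panel were used. Compound-exposed yeast growth was measured, and the inhibition was calculated relative to vehicle treatment.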
# [13] = NCI Yeast Anticancer Drug Screen. Data for the mlh1 strain (AID 171);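 also: 0% = growth of vehicle-treated control cultures of the same strain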; settings: S. cerevisiae mlh1 strain growth inhibition, stronger effect = higher value
# Summary of the method: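 Here the genetically defined yeast mutant is grown with each compound, and the extent to which its growth falls below that of vehicle-exposed cells is reported.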
# [14] = NCI Yeast Anticancer Drug Screen. Data for the mlh1 rad18 strain (AID 175); settings: S. cerevisiae mlh1 rad18 strain growth inhibition, stronger effect = higher value
# Summary of the method: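 In this whole-cell yeast screen, a strain with altered DNA damage repair is challenged with compound, and its growth is measured against matched vehicle-treated controls.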
# [15] = NCI Yeast Anticancer Drug Screen. Data for the rad18 strain (AID 177); settings: S. cerevisiae rad18 mutant growth inhibition, stronger effect = higher value
# Summary of the method: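 Screen uses a yeast strain with a defined lesion in DNA damage repair; compound effect is read as loss of growth compared to untreated vehicle cultures.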
# [16] = at 5.0 µM (retest, dose inferred, filed as 0.5)
# [17] = at 50.0 µM (retest, dose inferred, filed as 5.0)
smiles,measurement,setting,value
Cc1cc2c(cc1C)[n+]([O-])c(-c1nc3ccccc3s1)c(N)[n+]2[O-],growth inhibition,[1]; at 1.2 µM,2%
same,growth inhibition,[1]; at 3.7 µM,10%
same,growth inhibition,[1]; at 11.0 µM,20%
same,growth inhibition,[1]; at 33.0 µM,35%
same,growth inhibition,[1]; at 100.0 µM,88% (active)
same,growth inhibition,[2]; at 1.2 µM,10%
same,growth inhibition,[2]; at 3.7 µM,13%
same,growth inhibition,[2]; at 11.0 µM,17%
same,growth inhibition,[2]; at 33.0 µM,20%
same,growth inhibition,[2]; at 100.0 µM,25%
same,growth inhibition,[3]; at 1.2 µM,1%
same,growth inhibition,[3]; at 3.7 µM,15%
same,growth inhibition,[3]; at 11.0 µM,44%
same,growth inhibition,[3]; at 33.0 µM,82% (active)
same,growth inhibition,[3]; at 100.0 µM,97% (active)
same,growth inhibition,[4]; at 1.2 µM,11%
same,growth inhibition,[4]; at 3.7 µM,18%
same,growth inhibition,[4]; at 11.0 µM,23%
same,growth inhibition,[4]; at 33.0 µM,40%
same,growth inhibition,[4]; at 100.0 µM,94% (active)
same,growth inhibition,[5]; at 1.2 µM,0%
same,growth inhibition,[5]; at 3.7 µM,10%
same,growth inhibition,[5]; [16],3%
same,growth inhibition,[5]; at 11.0 µM,23%
same,growth inhibition,[5]; at 33.0 µM,40%
same,growth inhibition,[5]; [17],58%
same,growth inhibition,[5]; at 50.0 µM,87.8% (active)
same,growth inhibition,[5]; at 100.0 µM,93% (active)
same,growth inhibition,[6]; at 1.2 µM,11%
same,growth inhibition,[6]; at 3.7 µM,21%
same,growth inhibition,[6]; [16],23%
same,growth inhibition,[6]; at 11.0 µM,26%
same,growth inhibition,[6]; at 33.0 µM,37%
same,growth inhibition,[6]; [17],79% (active)
same,growth inhibition,[6]; at 50.0 µM,76% (active)
same,growth inhibition,[6]; at 100.0 µM,97% (active)
same,growth inhibition,[7]; at 1.2 µM,1%
same,growth inhibition,[7]; at 3.7 µM,14%
same,growth inhibition,[7]; at 11.0 µM,22%
same,growth inhibition,[7]; at 33.0 µM,29%
same,growth inhibition,[7]; at 100.0 µM,85% (active)
same,growth inhibition,[8]; [16],28%
same,growth inhibition,[8]; [17],89% (active)
same,growth inhibition,[8]; at 50.0 µM,80.6% (active)
same,growth inhibition,[9]; at 1.2 µM,-1%
same,growth inhibition,[9]; at 3.7 µM,5%
same,growth inhibition,[9]; at 11.0 µM,18%
same,growth inhibition,[9]; at 33.0 µM,10%
same,growth inhibition,[9]; at 100.0 µM,25%
same,growth inhibition,[10]; [16],2%
same,growth inhibition,[10]; [17],41%
same,growth inhibition,[10]; at 50.0 µM,81.5% (active)
same,growth inhibition,[11]; at 1.2 µM,11%
same,growth inhibition,[11]; at 3.7 µM,32%
same,growth inhibition,[11]; [16],47%
same,growth inhibition,[11]; at 11.0 µM,46%
same,growth inhibition,[11]; at 33.0 µM,53%
same,growth inhibition,[11]; [17],92% (active)
same,growth inhibition,[11]; at 50.0 µM,93.7% (active)
same,growth inhibition,[11]; at 100.0 µM,96% (active)
same,growth inhibition,[12]; at 1.2 µM,14%
same,growth inhibition,[12]; at 3.7 µM,18%
same,growth inhibition,[12]; at 11.0 µM,18%
same,growth inhibition,[12]; at 33.0 µM,21%
same,growth inhibition,[12]; at 100.0 µM,58%
same,growth inhibition,[13]; at 1.2 µM,6%
same,growth inhibition,[13]; at 3.7 µM,14%
same,growth inhibition,[13]; at 11.0 µM,17%
same,growth inhibition,[13]; at 33.0 µM,20%
same,growth inhibition,[13]; at 100.0 µM,55%
same,growth inhibition,[14]; [16],33%
same,growth inhibition,[14]; [17],90% (active)
same,growth inhibition,[14]; at 50.0 µM,94.9% (active)
same,growth inhibition,[15]; at 1.2 µM,4%
same,growth inhibition,[15]; at 3.7 µM,20%
same,growth inhibition,[15]; at 11.0 µM,36%
same,growth inhibition,[15]; at 33.0 µM,63%
same,growth inhibition,[15]; at 100.0 µM,91% (active)
CC[N+]1(C)CCC(O)(c2ccc(OC)cc2)C(C(=O)c2ccc(OC)cc2)C1 (stereo unspecified),growth inhibition,[1]; at 1.2 µM,-10%
same,growth inhibition,[1]; at 3.7 µM,-13%
same,growth inhibition,[1]; at 11.0 µM,-22%
same,growth inhibition,[1]; at 33.0 µM,-19%
same,growth inhibition,[1]; at 100.0 µM,-20%
same,growth inhibition,[2]; at 1.2 µM,-69%
same,growth inhibition,[2]; at 3.7 µM,-76%
same,growth inhibition,[2]; at 11.0 µM,-72%
same,growth inhibition,[2]; at 33.0 µM,-62%
same,growth inhibition,[2]; at 100.0 µM,-58%
same,growth inhibition,[3]; at 1.2 µM,-32%
same,growth inhibition,[3]; at 3.7 µM,-32%
same,growth inhibition,[3]; at 11.0 µM,-38%
same,growth inhibition,[3]; at 33.0 µM,-35%
same,growth inhibition,[3]; at 100.0 µM,-23%
same,growth inhibition,[4]; at 1.2 µM,-39%
same,growth inhibition,[4]; at 3.7 µM,-52%
same,growth inhibition,[4]; at 11.0 µM,-54%
same,growth inhibition,[4]; at 33.0 µM,-54%
same,growth inhibition,[4]; at 100.0 µM,-44%
same,growth inhibition,[5]; at 1.2 µM,-24%
same,growth inhibition,[5]; at 3.7 µM,-19%
same,growth inhibition,[5]; [16],24%
same,growth inhibition,[5]; at 11.0 µM,-37%
same,growth inhibition,[5]; at 33.0 µM,-21%
same,growth inhibition,[5]; [17],28%
same,growth inhibition,[5]; at 50.0 µM,-1.2%
same,growth inhibition,[5]; at 100.0 µM,-30%
same,growth inhibition,[6]; at 1.2 µM,-63%
same,growth inhibition,[6]; at 3.7 µM,-56%
same,growth inhibition,[6]; [16],7%
same,growth inhibition,[6]; at 11.0 µM,-69%
same,growth inhibition,[6]; at 33.0 µM,-61%
same,growth inhibition,[6]; [17],23%
same,growth inhibition,[6]; at 50.0 µM,14.8%
same,growth inhibition,[6]; at 100.0 µM,-74%
same,growth inhibition,[7]; at 1.2 µM,6%
same,growth inhibition,[7]; at 3.7 µM,0%
same,growth inhibition,[7]; at 11.0 µM,-33%
same,growth inhibition,[7]; at 33.0 µM,-3%
same,growth inhibition,[7]; at 100.0 µM,-27%
same,growth inhibition,[8]; [16],87% (active)
same,growth inhibition,[8]; [17],95% (active)
same,growth inhibition,[8]; at 50.0 µM,-4.7%
same,growth inhibition,[9]; at 1.2 µM,-13%
same,growth inhibition,[9]; at 3.7 µM,-3%
same,growth inhibition,[9]; at 11.0 µM,-14%
same,growth inhibition,[9]; at 33.0 µM,-4%
same,growth inhibition,[9]; at 100.0 µM,-20%
same,growth inhibition,[10]; [16],86% (active)
same,growth inhibition,[10]; [17],97% (active)
same,growth inhibition,[10]; at 50.0 µM,20.1%
same,growth inhibition,[11]; at 1.2 µM,-49%
same,growth inhibition,[11]; at 3.7 µM,-42%
same,growth inhibition,[11]; [16],35%
same,growth inhibition,[11]; at 11.0 µM,-61%
same,growth inhibition,[11]; at 33.0 µM,-52%
same,growth inhibition,[11]; [17],91% (active)
same,growth inhibition,[11]; at 50.0 µM,8.55%
same,growth inhibition,[11]; at 100.0 µM,-68%
same,growth inhibition,[12]; at 1.2 µM,-21%
same,growth inhibition,[12]; at 3.7 µM,-15%
same,growth inhibition,[12]; at 11.0 µM,-14%
same,growth inhibition,[12]; at 33.0 µM,-16%
same,growth inhibition,[12]; at 100.0 µM,-22%
same,growth inhibition,[13]; at 1.2 µM,-78%
same,growth inhibition,[13]; at 3.7 µM,-64%
same,growth inhibition,[13]; at 11.0 µM,-16%
same,growth inhibition,[13]; at 33.0 µM,-55%
same,growth inhibition,[13]; at 100.0 µM,-62%
same,growth inhibition,[14]; [16],25%
same,growth inhibition,[14]; [17],29%
same,growth inhibition,[14]; at 50.0 µM,6.75%
same,growth inhibition,[15]; at 1.2 µM,-7%
same,growth inhibition,[15]; at 3.7 µM,-17%
same,growth inhibition,[15]; at 11.0 µM,-13%
same,growth inhibition,[15]; at 33.0 µM,-23%
same,growth inhibition,[15]; at 100.0 µM,-23%

# — PubChem BioAssay (NCI)
